These results are taken from ChEMBL document CHEMBL3988442, “University of Dundee, Small-Polar-MMV Screening Library” (2021).

Where “and” joins values, the source holds several entries; their conditions need not be identical. Equal entries are not always repeated. Hit rate of the full screen: of about 67,000 compounds, about 40 (0.06%) showed an effect of 50% or more. The entries come from a sample that favours strong results as a whole.

For this assay, the target named is T1, Coenzyme A biosynthesis bifunctional protein CoaBC (Mycobacterium tuberculosis (strain ATCC 25618 / H37Rv)) (UniProt P9WNZ1).
T1 sequence (whole entry): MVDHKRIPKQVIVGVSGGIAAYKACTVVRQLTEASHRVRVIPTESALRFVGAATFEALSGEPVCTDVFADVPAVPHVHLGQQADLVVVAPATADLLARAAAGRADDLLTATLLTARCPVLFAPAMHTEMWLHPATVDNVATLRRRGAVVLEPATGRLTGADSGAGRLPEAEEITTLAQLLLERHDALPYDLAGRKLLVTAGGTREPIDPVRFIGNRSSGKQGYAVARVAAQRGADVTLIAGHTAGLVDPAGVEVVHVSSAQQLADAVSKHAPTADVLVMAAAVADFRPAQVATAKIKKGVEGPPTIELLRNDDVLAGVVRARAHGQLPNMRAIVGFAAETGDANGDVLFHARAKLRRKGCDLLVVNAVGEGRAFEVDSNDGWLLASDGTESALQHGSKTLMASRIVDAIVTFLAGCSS
Briefly: Biomol Green assay for MtCoaBC inhibitor, OD650 read. In kind it is functional. The arrangement: scale not given: in the data most compounds retested in dose-response had high values. The conditions noted are these: 30 µM.
In the case of `Cc1noc([C@H]2C[C@@H]3CCN(CC4CCOCC4)C[C@H]3O2)n1`, the Percent Effect was 14.2%. Then `O=C1CC(c2ccc(O)cc2)c2sc(C(=O)O)c(-c3ccccc3)c2N1` (stereo not drawn), with 1.28%; and `Cn1cc(CN2CC[C@H]3O[C@H](C(=O)NC4CC4)CC[C@H]32)c2ccccc21`, with -3.06%; and `COCc1nc2cc(NCc3cc[nH]n3)ccc2o1`, with 10.3%. Turning to `CC1=N[C@@]2(CC[C@@H]3CN(C(=O)NCc4ccccc4C)C[C@@H]32)C(=O)N1`, the Percent Effect came out at 0.609%.

In the case of `Cc1ccc(-n2c(COCC(=O)O)nc3c(C)cccc32)nc1`, the Percent Effect is 5.78%.

On to `Cc1ccc(N2CC[C@H]3OCC[C@@]3(C(=O)N(C)C)C2)nn1`, for which the Percent Effect came out at 2.24%. The figure for `CNC(=O)N1CC[C@@H]2CN(Cc3cccc(Cl)c3)S(=O)(=O)[C@@H]2CC1` is 6.19%; for `O=C1[C@H]2CN(C3CCOC3)C[C@H]2CN1c1ccccc1` (stereo partly drawn) it is 2.66%.

For `CN(C)CCO[C@@H]1CC[C@H]2[C@H]1OCCN2C(=O)c1ccccc1F`, the Percent Effect stood at 3.95%. Then `CN1CCC(C)(CNC(=O)c2ccc(SCc3cccnc3)cc2)CC1`, with -1.65%; and `CN(Cc1ccccn1)C(=O)[C@H]1CO[C@H]2CCN(CC3CC3)C[C@H]2C1`, with 1.98%. Consider `O=C(NC1CCN(C2CC2)C1)c1cn(-c2ccc(F)cc2)nn1` (stereo not drawn), for which the Percent Effect is -3.95%. Then `CC(C)(C)N1CCCN(C(=O)c2csc(S(N)(=O)=O)c2)CC1`, with -6.17%; and `CNC(=O)[C@H]1C[C@@H]2CN(C(=O)c3ccncc3)C[C@@H]2N1S(C)(=O)=O`, with 2.59%; and `COCc1cccc(C(=O)N2C[C@H]3CC[C@@H]2CN(Cc2cscn2)C3)n1`, with 1.53%. Then `Cc1noc(C)c1CN1C[C@@H]2COC[C@H](C(=O)N3CCCCO3)[C@@H]2C1`, with 0.259%; and `CCCS(=O)(=O)N1C[C@@H]2CN(Cc3cnn(C)c3)CCO[C@@H]2C1`, with 4%; and `Cn1nc(-c2cccs2)cc1[C@H]1CN2CC[C@H]1C[C@@H]2CN`, with -39.9%. The figure for `CN(Cc1nnc2n1CCC2)S(=O)(=O)c1cc(Br)ccc1Br` is 3.23%; for `O=C1N[C@@H]2CCN(C(=O)C3CCC3)[C@@H]2C(=O)N1c1ccc(F)cc1` it is 0.226%.

For the molecule `O=C(COCCOc1ccccc1)NC1CCN(c2ncccn2)CC1`, the Percent Effect was -6.77%.

In the case of `Cc1cnn(CC2CCCN2Cc2nnc(Cc3ccccc3)o2)c1` (stereo not drawn), the Percent Effect came out at 0.119%. In the case of `c1cnn([C@@H]2CN(Cc3nccs3)[C@@H]3CCCO[C@@H]32)c1`, the Percent Effect is 2.08%. Take `Cn1cc(CN2CC[C@@H]3[C@@H]2CCN3C(=O)c2cccc(F)c2)cn1`: the Percent Effect is 5.07%. The figure for `O=C1NCCO[C@H]2CN(C(=O)c3cccs3)CC[C@@H]12` is 2.96%.

Take `Cc1cccc(CN2C[C@H]3CCC[C@@]3(COCc3csc(C)n3)C2)n1`: the Percent Effect is 3.06%. Then `CN(C)CCN1CCO[C@H]2CN(C(=O)c3ccsc3)C[C@H]21`, with 0.976%; and `O=C(NC1CC1)[C@@H]1CCO[C@@H]2CCN(C3CCCC3)C[C@H]21`, with 7.17%. The figure for `O=C([C@@H]1C[C@@H]2CCN(c3cccc(F)c3)C[C@H]2O1)N1CCCC1` is -8.02%; for `O=S(=O)(CCCn1cncn1)Cc1cccc(F)c1` it is 3.23%; for `Cc1ccccc1CC(=O)N1C[C@@H]2COC[C@]2(CN(C)C)C1` it is -10.9%. The figure for `COc1cccc(CC(=O)N2CC[C@H]3[C@@H]2CCC(=O)N3C)c1` is -4.44%; for `CCc1nc2n(n1)CC(NCc1cc(OC)c3c(c1)OCO3)CC2` (stereo not drawn) it is -7.88%. For the molecule `CS(=O)(=O)N1CC[C@H]2[C@H](C[C@@H](Cn3cncn3)N2CC2CC2)C1`, the Percent Effect is 5%. Then `CN1C[C@@H](F)[C@@H](OCc2nc3ccc(C#N)cc3[nH]2)C1`, with 8.8%; and `COc1ccc(NC2(C(=O)N3CCn4cncc4C3)CCCC2)cc1`, with 8.96%; and `CCC1(CNC(=O)NC(c2nnc3n2CCC3)C(C)C)CCC1` (stereo not drawn), with -3.55%. Then `Cc1nnc(N2C[C@H](Oc3ccccn3)[C@H]3OCCC[C@H]32)s1`, with 4.91%; and `O=C1CC[C@H]2CN(c3ncc(F)cn3)CC[C@H]2N1CCc1c[nH]cn1`, with -3.02%; and `Cc1ccc(CN2CCOCC2c2[nH]ncc2C)cn1` (stereo not drawn), with -2.47%. Regarding `Cc1cccc(C(=O)N2CCCC(c3noc(C)n3)C2)n1` (stereo not drawn), the Percent Effect was -20.7%. Then `Cc1cccc(CN2CC[C@H]3[C@H]2CCN3Cc2cnn(C)c2)n1`, with -4.59%.

As to `CC(C)c1nc(C(=O)N2C[C@H]3CC[C@@H]2CN(C2CCOCC2)C3)cs1`, the Percent Effect is 5.66%.

Regarding `Cc1ccc(NS(=O)(=O)c2cnn(Cc3ccccc3)c2)c(C(=O)O)c1`, the Percent Effect is 0.726%.

On to `COc1cc(CNC2CCc3nc(C)nn3C2)cc2c1OCCO2` (stereo not drawn), for which the Percent Effect was -5.17%.

For the molecule `COc1cccc(CN2C[C@H]3CC[C@H]2C3)c1OCCN1CCOCC1`, the Percent Effect is 4.29%. The figure for `CCS(=O)(=O)N1CC[C@H]2CO[C@H](CN(C)C)[C@H]2C1` is -0.203%; for `Cc1ccc(OCC(=O)N2CCN[C@H]3CS(=O)(=O)C[C@H]32)cn1` it is 12%; for `COC[C@@]12CC[C@@H](N3CCOCC3)C[C@H]1CCN(c1cnccn1)C2` it is -5.95%. In the case of `O=C1OCCN1CC(=O)N1C[C@H]2CC[C@@H]1CN(C(=O)c1cccnc1)C2`, the Percent Effect amounted to 7.56%. The figure for `Cc1cnc(N2CCN(C)CC2)nc1-c1ccnn1C` is 5.03%; for `COCCN1C(=O)CC[C@@H]2[C@H]1CCN2C(=O)N(C)C` it is 12.9%; for `CN(Cc1cccnc1)C1COC2(CCN(Cc3nccs3)CC2)C1` (stereo not drawn) it is 1.85%.

With `Cc1nc(C2CCCN(C(=O)c3cc(Cl)c[nH]3)C2)no1` (stereo not drawn), the Percent Effect is 2.57%. Then `CC(C)CC(NC(=O)c1ccco1)c1nc2cccnc2n1C` (stereo not drawn), with -9.45%; and `CN(C)C(=O)CN1C[C@@H]2CC[C@H](C1)N(C/C=C/c1ccc(F)cc1)C2`, with -5.7%; and `CCO[C@H]1CN(C(=O)c2ccnnc2)[C@@H]2COC[C@H]12`, with -7.56%. Then `COCCC(Cc1cccc(Br)c1)C(=O)N(C)C` (stereo not drawn), with -3.54%. The figure for `CC(C)OC(=O)N1C[C@H]2CC[C@@H]1CN(Cc1cccnc1)C2` is 5.14%.

As to `O=C1CO[C@@H]2CNC[C@H]2N1CC1CC1`, the Percent Effect turned out to be 0%.

For `O=S(=O)(CCCn1cncn1)Cc1ccc(F)cc1Cl`, the Percent Effect was 96.3% and 94.5%. Then `COc1cc(N2CC[C@@H]3O[C@H](C(=O)NCC4CC4)C[C@@H]32)ncn1`, with -0.37%; and `Cc1ccc2[nH]c(CO[C@H]3CN(C(=O)C4CC4)C[C@H]3F)nc2c1`, with 5.96%; and `O=C(CC1CC1)N1CC[C@H]2[C@@H]1CCC(=O)N2c1cccnc1`, with 5.4%. The figure for `COc1ccc(CN2CCCC2)cc1Oc1ccc(NC(C)=O)cc1` is 1.65%. Then `CCOC(=O)[C@]12CCCN(Cc3ccco3)C[C@H]1CN(CCN(C)C)C2`, with 3.17%.

As to `CNC(=O)N1CC[C@@H]2CN(Cc3ccccc3)S(=O)(=O)[C@@H]2CC1`, the Percent Effect was 1.48%. The figure for `CC(C)CN1CC[C@@H]2[C@@H]1CCN2S(=O)(=O)c1cn(C)cn1` is 4.68%; for `O=C(O)COc1ccc(CN2CCCC(CCc3ccccc3)C2)cc1` (stereo not drawn) it is 94.3% and 88.4%. Then `Cc1cc(N2CCC(O)CC2)nc(C)n1`, with 11.1%; and `Cc1csc(CN2CC[C@H]3C[C@H](c4nc(C)no4)O[C@@H]3C2)n1`, with -2.84%.

With `O=C(COCCOc1ccccc1)NC1CCN(C(=O)C2CC2)CC1`, the Percent Effect came out at -27.3%. The figure for `COc1ccc(C2CC(=O)c3c(O)cc(O)cc3O2)cc1O` (stereo not drawn) is 17.8%; for `COCCC(Cc1cccc(Br)c1)C(N)=O` (stereo not drawn) it is 4.72%. The figure for `CC(C)CCN1C[C@H]2C[C@H](C(=O)N3CCCC3)[C@@H](C1)O2` is 1.46%. The figure for `COc1cc(C2CC(=O)c3c(O)cc(O)cc3O2)ccc1O` (stereo not drawn) is 7%; for `C[C@H]1C[C@H]2CN(C(=O)c3ccncn3)CC[C@@H]2O1` it is 3.76%; for `CC(C)NC(=O)[C@@]12CCO[C@@H]1CCN(Cc1ccc3c(c1)OCO3)C2` it is -0.976%. Consider `COc1ccc(CCC2CCCN(CC(=O)O)C2)cc1` (stereo not drawn), for which the Percent Effect was 0.988%.

As for `CN1C(Cn2cccn2)C[C@@H]2CN(Cc3ccccn3)CC[C@@H]21` (stereo partly drawn), the Percent Effect amounted to -8.3%. Then `COCCN1CCC2(CC1)CN(CCn1cccn1)C(=O)CO2`, with -1.25%; and `c1cc(COC[C@@]23CCC[C@@H]2CN(C2CCOCC2)C3)ccn1`, with 6.42%. The figure for `CC1CCCN(C(=O)c2csc(S(N)(=O)=O)c2)CC1` (stereo not drawn) is -0.441%; for `O=C(O)COc1ccc(CN2CCCC(Cc3cccnc3)C2)cc1` (stereo not drawn) it is 0.485%; for `CC(C)C(NC(=O)NCC1CC1)c1nnc2n1CCC2` (stereo not drawn) it is -0.508%.

On to `COCc1nc2cc(NCc3ccc(C)o3)ccc2o1`, for which the Percent Effect is 13%. Then `Cc1noc([C@H]2C[C@@H]3CCN(CC4CC4)C[C@H]3O2)n1`, with -1.9%. The figure for `O=C(COC[C@@H]1CC[C@H]2[C@H](CCN2Cc2ccco2)O1)N1CCCC1` is 9.53%. For the molecule `O=C(c1cscn1)N1C[C@@H]2C[C@@H](c3nnc(C4CC4)o3)O[C@@H]2C1`, the Percent Effect is 0.38%. Then `CC(C)(C)OC(=O)NCC(=O)NCc1ccc(Cl)s1`, with 7.73%; and `CC1CCN(C(=O)[C@@H]2CC[C@@H]3[C@@H](CCN3c3ncc(F)cn3)O2)CC1`, with -4.84%; and `CC(C)N(Cc1ccc(Cl)c(Cl)c1)C(=O)Cn1cncn1`, with 5.66%.

`COc1cccc(S(=O)(=O)N2CCN(C)[C@@H]3CS(=O)(=O)C[C@@H]32)c1`: the Percent Effect was -2.92%. The figure for `O=C(NC1CC1)[C@@H]1CCO[C@@H]2CCN(Cc3ccsc3)C[C@H]21` is 8.23%; for `COc1ccc(CN2C[C@H]3CCC[C@@H](CN(C)C4CC4)[C@H]3C2)cn1` it is -25.8%. As to `COCCNC(=O)[C@H]1CN(Cc2sccc2C)C[C@H]2OCC[C@@H]12`, the Percent Effect was 2.59%.

In the case of `Cc1ccc(CN2CC[C@H]3OCC[C@@H](C(=O)NC4CC4)[C@@H]3C2)o1`, the Percent Effect was found to be 3.34%. The figure for `O=C1CC(c2ccccc2)c2sc(C(=O)O)c(-c3ccccc3)c2N1` (stereo not drawn) is -0.766%; for `Cc1nc(-c2ccc(CC(=O)N3CCN(C(=O)C4CC4)CC3)cc2)cs1` it is -8.67%. The figure for `CCOCC1CCN(C(=O)C(c2c(F)cccc2F)N(C)C)CC1` (stereo not drawn) is -0.163%. Then `CN1[C@H](Cn2cccn2)C[C@@H]2CN(Cc3cccs3)CC[C@@H]21`, with 5.67%; and `CC(=O)c1cccc(NS(=O)(=O)c2cc(C)c(C(=O)O)s2)c1`, with -3%. In the case of `CCc1ccc(CN2CCN(CCOC)[C@@H]3CS(=O)(=O)C[C@@H]32)cc1`, the Percent Effect was 8.73%. In the case of `O=C(c1cnccn1)N1C[C@@H]2C[C@@H](c3nc(C4CC4)cs3)O[C@@H]2C1`, the Percent Effect is 2.75%. Then `COCCC(=O)NC[C@H]1CC[C@H](C(c2ccccn2)N(C)C)CC1` (stereo partly drawn), with -1.84%. The figure for `CC(=O)N1C[C@H]2CNC[C@@]2(C(=O)NCCCOc2cccnc2)C1` is 3.58%; for `c1ccc(CN2C[C@@H]3COC[C@]3(COCC3CCOCC3)C2)nc1` it is 9.51%.
